The source of these data is PubChem BioAssay (NCATS).

Molecules are shown by their SMILES. Inconclusive results are not listed. Values without a mark were called inactive. Active and inactive are the calls of the source. Unless noted, the call rests on the fitted dose curve.

The target in experiment [1] is Cytochrome P450 1A2 (Homo sapiens) (UniProt P05177). Kind of experiment: p450-cyp1a2 (AID 410). Further: potency means the concentration at half of the fitted maximal effect.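 On activity change, negative = inhibition: -100% = full effect of reference inhibitor.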 The following applies: recombinant CYP1A2, luciferin-ME demethylation, luminescence; series mostly up to 57 µM. The method, boiled down:
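20nM CYP1A2 with 100uM Luciferin-ME (at Km) in 100mM KPO4; compound preincubated 10 min, NADPH regeneration added, 60 min at room temperature. Luciferin quantified by luminescence after detection reagent; normalized to 57 uM furafylline.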

A short description of experiment [2]: Cell Viability - BJ (AID 421).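 Further: potency means the concentration at half of the fitted maximal effect; cells exposed to compound for 40 hours at 37 °C before readout.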 The following applies: BJ fibroblast viability, qHTS. The essentials:
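Luminescent ATP signal (CellTiter-Glo, 20 min at room temperature) served as the read-out of viable BJ cells after 40 hours of compound treatment. Responses were scaled between DMSO and 100 uM tamoxifen, and AC50 values were obtained by Hill modeling.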
(In qHTS, concentration-response curves come from the screen itself.)

A short description of experiment [3]: Cell Viability - Jurkat (AID 426;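 active means dose-dependent loss of cell ATP signal giving a full or clear fitted curve, ranked by lower potency value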;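 further: potency means the concentration at half of the fitted maximal effect; cells exposed to compound for 40 hours at 37 °C before ATP read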). The note with it: qHTS. The method, boiled down:
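Jurkat (Clone E6-1) cells, 5000/well in complete medium, exposed to compounds for 40 hr at 37C; intracellular ATP measured by CellTiter-Glo luminescence after 20 min at room temperature. AC50 from Hill fits.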

The nature of experiment [4]: Cell Viability - Hek293 (AID 427;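 active means compounds whose dose-response curve shows a full or clear partial loss of cell viability, called from curve shape rather than a numeric limit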;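 further: potency means the concentration at half of the fitted maximal effect; cells exposed to compound for 40 hours at 37 °C before reading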). The note with it: qHTS. The essentials:
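Luminescent ATP read-out (CellTiter-Glo, 20 min RT) after 40 hr compound exposure at 37 °C in complete medium. Signal normalized to DMSO (basal) and 100 uM tamoxifen (100% inhibition); concentration-response fitted with the standard Hill equation to give AC50.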

Experiment [5] in a line: Cell Viability - HepG2 (AID 433).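 Further: potency means the concentration at half of the fitted maximal effect; potency for ATP loss meaning cytotoxicity.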 The note with it: qHTS. The essentials: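 In this qHTS format, a 40 h, 37 °C compound incubation of HepG2 cells in complete medium precedes a 20 min CellTiter-Glo step at room temperature. Tamoxifen and doxorubicin serve as positive controls; Hill-equation fits yield AC50.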
Experiment [6] is described as follows: Cell Viability - MRC5 (AID 434).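 Further: potency means the concentration at half of the fitted maximal effect; potency reflects cytotoxicity seen as loss of intracellular ATP.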 The note with it: MRC5 lung fibroblast viability, qHTS. The essentials: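 qHTS cytotoxicity in human lung fibroblast MRC5 cells; 40 hr treatment, 37 °C; cellular ATP by luciferase luminescence; DMSO = 0%, 100 uM tamoxifen = 100% inhibition; Hill-fit AC50.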
Experiment [7] is described as follows: Cell Viability - SK-N-SH (AID 435).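 Further: potency means the concentration at half of the fitted maximal effect; compound exposure lasted 40 h at 37 °C.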 The note with it: SK-N-SH neuroblastoma cell viability qHTS. The method, boiled down: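 Human neuroblastoma line, 40 h exposure at 37 °C, ATP quantified via luciferase luminescence; DMSO and 100 uM tamoxifen define 0 and 100% inhibition for AC50 fitting.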
Experiment [8] is described as follows: NFAT Signaling Pathway (AID 444; active means well fitted curve in either direction with a large enough effect, not every such curve was filed as active;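 further: carbachol stimulus at about its EC50 of 1 µM final; on the % scale 0 is the no-effect control and ±100 the full control effect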). The following applies: Jurkat NFAT-bla M1, carbachol, beta-lactamase ratio, 5 h; at 38 µM (top of the series). The method, boiled down: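 Read-out: CCF4 FRET ratio (460 nm/530 nm) after 1 h RT dye loading, used for %activity and AC50 from titration series. Cells: Jurkat NFAT-β-lactamase/M1 line, treated with compound plus 1 uM carbachol for 5 h, 37 °C.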

Experiment [9] is described as follows: AP1 Signaling Pathway (AID 357; active means well fitted curve in either direction with a large enough effect, not every such curve was filed as active;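 further: ME-180 reporter cells stimulated with EGF at its EC50 level; on the % scale 0 is the no-effect control and ±100 the full control effect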). The following applies: ME-180 AP-1-bla reporter, EGF-induced, beta-lactamase ratio, 5 h; at 38 µM (top of the series). The method, boiled down: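 First, ME-180 AP-1-bla cells were cultured overnight at 37 °C in low-serum Opti-MEM. Next, titrated compounds with EC50 EGF were incubated 5 hours. Finally, CCF4 was added for 2.5 hours and the 460/530 nm ratio recorded.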

A short description of experiment [10]: Stat Signaling Pathway (AID 446; active means well fitted curve in either direction with a large enough effect, not every such curve was filed as active;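 further: ME-180 cervical cancer cells given 40 pM IL-6 alongside compound; SIE-controlled beta-lactamase reporter measured as 460/530 nm FRET emission ratio; on the % scale 0 is the no-effect control and ±100 the full control effect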). The following applies: ME-180 (cervical carcinoma) SIE beta-lactamase reporter, IL-6 stimulated, 5 h; at 38 µM (top of the series). The method, boiled down:
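ME-180 SIE-bla cells; overnight plating; cpd + IL-6 40 pM, 5 h, 37 C; LiveBLAzer 2.5 h RT; 460/530 nm emission ratio. Normalized to 300 pM IL-6 and 125 nM JAK inhibitor controls.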

Chain of Cytochrome P450 1A2 (Homo sapiens) (P05177 whole entry, looked up): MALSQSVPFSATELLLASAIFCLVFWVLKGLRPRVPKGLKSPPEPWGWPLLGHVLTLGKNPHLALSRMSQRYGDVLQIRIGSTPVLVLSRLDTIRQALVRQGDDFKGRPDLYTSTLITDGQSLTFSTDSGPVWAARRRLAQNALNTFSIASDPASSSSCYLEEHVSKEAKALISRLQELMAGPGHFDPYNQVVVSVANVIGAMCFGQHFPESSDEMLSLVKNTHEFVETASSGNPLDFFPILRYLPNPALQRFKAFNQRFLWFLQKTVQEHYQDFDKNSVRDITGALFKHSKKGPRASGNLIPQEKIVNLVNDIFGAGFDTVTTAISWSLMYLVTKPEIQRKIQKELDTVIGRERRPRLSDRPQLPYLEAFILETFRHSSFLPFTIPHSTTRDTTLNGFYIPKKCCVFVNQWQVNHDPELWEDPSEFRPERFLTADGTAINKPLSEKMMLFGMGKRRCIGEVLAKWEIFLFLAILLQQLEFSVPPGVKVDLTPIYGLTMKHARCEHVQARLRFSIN

As to `COc1ccc(C(=O)c2c(C)n(CCN3CCOCC3)c3cc(I)ccc23)cc1`, in experiment [1], the Potency is 15.8 µM (active).
Turning to `CC(=O)[O][Hg][c]1ccccc1`, the Potency in experiment [2] is 5.56 µM (active); in experiment [3], 0.47 µM (active); in [4], 2.24 µM (active); in experiment [5], 25.1 µM (active); in experiment [6], 10.9 µM (active); in [7], 2.17 µM (active).
Consider `O=[N+]([O-])c1c2ccccc2cc2ccccc12`, for which the Potency in experiment [2], in experiment [3], in experiment [4], in experiment [5], in experiment [6] and in [7] was > 92 µM in each case.
As to `Cc1c(C(=O)c2cccc3ccccc23)c2cccc3c2n1[C@H](CN1CCOCC1)CO3`, the activity change, negative = inhibition in experiment [8] is -21.8%.
`COc1ccc(C(c2ccc(OC)cc2)C(Cl)(Cl)Cl)cc1`: the Potency in experiment [2], in experiment [5], in experiment [6] and in experiment [7] was > 92 µM in each case.
As to `C=CC(=O)NCNC(=O)C=C`, the Potency in [2], in [3], in experiment [4], in [5], in experiment [6] and in experiment [7] was > 92 µM each time.
With `C1CCC(NC2CCCCC2)CC1`, the Potency in experiment [2], in experiment [3], in [4], in experiment [5], in [6] and in experiment [7] was > 92 µM in each case.
For `O=S(=O)(c1ccc(Cl)cc1)c1ccc(Cl)cc1`, the Potency in experiment [2], in experiment [3], in experiment [4], in experiment [5], in experiment [6] and in experiment [7] was > 92 µM in each case.
Regarding `CCOP(=O)(NC(C)C)Oc1ccc(SC)c(C)c1` (stereo not given), the Potency in experiment [2], in experiment [3], in experiment [5], in experiment [6] and in experiment [7] was > 92 µM throughout.
For `CC(C)(O)C(=O)Nc1ccc([N+](=O)[O-])c(C(F)(F)F)c1`, the Potency in experiment [2], in experiment [3], in experiment [4], in [5], in [6] and in experiment [7] was > 92 µM each time.
`COC(C)(C)CCCC(C)C/C=C/C(C)=C/C(=O)OC(C)C` (stereo not given): the Potency in [2], in experiment [3], in experiment [4], in experiment [5], in [6] and in experiment [7] was > 92 µM throughout.
As to `O=C(O)COc1ccccc1`, the Potency in [2], in experiment [3], in [4], in experiment [5], in [6] and in experiment [7] was > 92 µM each time.
Regarding `O=C(O)C(Cl)Cl`, the Potency in [2], in experiment [3], in experiment [4], in experiment [5], in [6] and in experiment [7] was > 92 µM throughout.
For the compound `Nc1ccc(Cl)cc1N`, the Potency in [2] was > 92 µM; in experiment [3] it was 4.05 µM (active); in experiment [4], > 92 µM; in [6], > 92 µM.
Consider `CCCCCCCCc1ccc(O)cc1`, for which the Potency in experiment [2], in experiment [3], in [4], in experiment [5], in [6] and in [7] was > 92 µM in each case.
For the compound `Nc1ccc(Cl)cc1`, the Potency in experiment [2], in [3], in experiment [4], in experiment [5], in experiment [6] and in experiment [7] was > 92 µM in each case.
Take `Nc1ccc([N+](=O)[O-])cc1`: the Potency in experiment [2], in [3], in experiment [4], in experiment [5], in experiment [6] and in experiment [7] was > 92 µM in each case.
Consider `COC(=O)[C@@H](N)CCCN=C(N)N[N+](=O)[O-]`, for which the Potency result in [1] is “inactive”.
On to `CCCCC(CC)COC(=O)c1ccccc1C(=O)OCC(CC)CCCC` (stereo not given), for which the Potency in experiment [2], in [3], in experiment [4], in experiment [5], in experiment [6] and in experiment [7] was > 92 µM throughout.
Regarding `S=C(NC1CCCCC1)N1CCC(c2cnc[nH]2)CC1`, in [9], the activity change, negative = inhibition is -10.5%. The activity, negative = inhibition in experiment [10] was 6.17%.
For the compound `OCCCBr`, the Potency in experiment [2], in [3], in experiment [4], in experiment [5], in experiment [6] and in [7] was > 92 µM throughout.
Regarding `CN(C)NC(=O)CCC(=O)O`, the Potency in [2], in experiment [3], in [4], in experiment [5], in experiment [6] and in experiment [7] was > 92 µM throughout.
For the compound `O=[N+]([O-])c1cc([N+](=O)[O-])c2ccccc2c1`, the Potency in experiment [2], in experiment [3], in experiment [4], in [5], in [6] and in experiment [7] was > 92 µM throughout.
Turning to `Nc1ccc(Sc2ccc(N)cc2)cc1`, the Potency in experiment [2], in experiment [3], in experiment [4], in experiment [5], in experiment [6] and in experiment [7] was > 92 µM throughout.
